For orientation: AC50 means the midpoint of the concentration-response curve, whichever way the signal moves.

Records with an inconclusive call do not appear. Calls of active or inactive are those of the source. Rule for the calls: active = hit-call score of the fitted dose curve at least 0.9, where 1 is the maximum; inconclusive = response in the unintended direction; inactive = score below 0.9.

Assay [1] has as its target rat Serotonin, 5-Hydroxytryptamine Receptor (5HT), Non-Selective Binding, Htr1a (gene 24473) (UniProt P19327). Description: NVS_GPCR_r5HT_NonSelective: NovaScreen (NVS) G Protein-Coupled Receptor Assay for rat Serotonin, 5-Hydroxytryptamine Receptor (5HT), Non-Selective Binding (AID 2283295). The essentials: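 Rat cortex membrane preparation incubated 1 h with radioligand and test chemical; bound radioactivity counted after filtration. Screening began in duplicate at 25 uM with concentration-series follow-up; fitting relative to DMSO.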

Assay [2] concerns the target rat Histamine Receptor (H3), Hrh3 (gene 85268) (UniProt Q9QYN8). The assay is described as follows: NVS_GPCR_rH3: NovaScreen (NVS) G Protein-Coupled Receptor Assay for rat Histamine Receptor (H3) (AID 2283303). The essentials: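 Filter-binding radioligand competition on rat forebrain membranes, 1 h incubation; compounds screened at 25 µM in duplicate and followed in concentration series to 50 µM, loss of bound signal vs DMSO.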

Assay [3] deals with rabbit Platelet Activating Factor Receptor (PAF), gene 100354046. The assay is described as follows: NVS_GPCR_rabPAF: NovaScreen (NVS) G Protein-Coupled Receptor Assay for rabbit Platelet Activating Factor Receptor (PAF) (AID 2283287). Put shortly: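 Rabbit platelet membrane preparation; radioligand displacement read by filter-based scintillation counting 1 h after dosing, loss of signal versus DMSO. Primary screen in duplicate at 25 uM, actives followed up in concentration series.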

Assay [4] deals with human Opioid Receptor Mu (Opiate Mu), OPRM1 (gene 4988) (UniProt P35372). Description: NVS_GPCR_hOpiate_mu: NovaScreen (NVS) G Protein-Coupled Receptor Assay for human Opioid Receptor Mu (Opiate Mu) (AID 2283290).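 Note: hits lower bound tracer signal versus DMSO meaning displacement of the ligand.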 Put shortly:
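Cell-free radioligand binding to membranes from CHO cells expressing the receptor; bound tracer measured by filter-based scintillation counting 2.5 hours after dosing. Loss of signal versus DMSO baseline reflects displacement; primary screen at 25 uM in duplicate, actives followed up in concentration series.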

The target in assay [5] is guinea pig Serotonin, 5-Hydroxytryptamine Receptor 4 (5HT4), HTR4 (gene 100135548) (UniProt O70528). Description: NVS_GPCR_g5HT4: NovaScreen (NVS) G Protein-Coupled Receptor Assay for guinea pig Serotonin, 5-Hydroxytryptamine Receptor 4 (5HT4) (AID 2283294). The essentials:
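Compounds first screened in duplicate at 25 uM, actives followed up in concentration series. Binding measured as displacement of specific radioligand from guinea pig striatal membranes, 1 h, filter-based scintillation read-out versus DMSO baseline.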

Assay [6] concerns the target rat Adrenergic, Alpha 1, Non-selective Receptor (Adra1), Adra1a (gene 29412) (UniProt P43140). The assay is described as follows: NVS_GPCR_rAdra1_NonSelective: NovaScreen (NVS) G Protein-Coupled Receptor Assay for rat Adrenergic, Alpha 1, Non-selective Receptor (Adra1) (AID 2283289). The essentials:
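Chemicals first screened in duplicate at 25 uM, then actives tested in concentration series up to 50 uM. Binding measured as displacement of radioligand from rat forebrain membrane receptors, 1 h, filtration with scintillation readout; DMSO baseline.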

In assay [7] the target is rat Corticotropin Releasing Factor Receptor (CRF), Crhr1 (gene 58959) (UniProt P35353). The assay is described as follows: NVS_GPCR_rCRF: NovaScreen (NVS) G Protein-Coupled Receptor Assay for rat Corticotropin Releasing Factor Receptor (CRF) (AID 2283300). The essentials: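 Single-concentration (25 uM, duplicate) radioligand binding on rat cortical membrane preparations, counted by scintillation after 2 h. Activity scored as signal loss relative to DMSO negative control.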
Sequence of rat Corticotropin Releasing Factor Receptor (CRF), Crhr1 (gene 58959) (P35353 whole entry, looked up): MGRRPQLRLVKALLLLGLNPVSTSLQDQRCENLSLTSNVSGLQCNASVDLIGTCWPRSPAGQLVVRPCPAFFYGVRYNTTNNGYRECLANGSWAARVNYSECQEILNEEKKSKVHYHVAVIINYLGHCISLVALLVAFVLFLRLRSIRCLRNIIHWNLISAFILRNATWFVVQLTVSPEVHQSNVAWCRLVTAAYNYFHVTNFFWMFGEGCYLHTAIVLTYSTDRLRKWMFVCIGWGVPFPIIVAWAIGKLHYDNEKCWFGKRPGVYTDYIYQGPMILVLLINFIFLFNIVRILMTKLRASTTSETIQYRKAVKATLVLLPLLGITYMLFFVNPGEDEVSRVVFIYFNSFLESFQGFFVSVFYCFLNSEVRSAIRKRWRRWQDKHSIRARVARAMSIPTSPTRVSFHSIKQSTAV

Assay [8] deals with mouse Cholecystokinin, CCK1 Receptor (CCKA), Cckar (gene 12425) (UniProt O08786). The assay is described as follows: NVS_GPCR_mCCKAPeripheral: NovaScreen (NVS) G Protein-Coupled Receptor Assay for mouse Cholecystokinin, CCK1 Receptor (CCKA) (AID 2283285). Put shortly: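 Chemicals were first screened in duplicate at 25 uM, with those meeting threshold (e.g., 30% inhibition) retested in singleton concentration series to 50 uM maximum. Binding of radioligand to mouse pancreatic membranes was read after 2 h by filtration and scintillation counting.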

Assay [9] has as its target human Vasopressin 1A Receptor (V1A), AVPR1A (gene 552) (UniProt P37288). Description: NVS_GPCR_hV1A: NovaScreen (NVS) G Protein-Coupled Receptor Assay for human Vasopressin 1A Receptor (V1A) (AID 2283284). The essentials: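 Single-concentration duplicate screen at 25 uM, with concentration-response follow-up (top 50 uM) for actives. The assay measured displacement of a radioligand from human platelet-derived receptor after 1.5 h, detected by filtration and scintillation counting.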

Assay [10] relates to guinea pig Atrionatriuretic Peptide Receptor A (ANPA), gene 100135578. The assay is described as follows: NVS_GPCR_gANPA: NovaScreen (NVS) G Protein-Coupled Receptor Assay for guinea pig Atrionatriuretic Peptide Receptor A (ANPA) (AID 2283291). The essentials: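 Displacement of specific radioligand from guinea pig cerebellum membranes was read by scintillation after 1 h. A duplicate single-point screen at 25 uM was followed by a concentration series up to 50 uM, analysed relative to DMSO.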

Assay [11] deals with rat Gamma-Aminobutyric Acid Type B Receptor (GABBR), Gabbr1 (gene 81657) (UniProt Q9Z0U4). Description: NVS_GPCR_rGABBR: NovaScreen (NVS) G Protein-Coupled Receptor Assay for rat Gamma-Aminobutyric Acid Type B Receptor (GABBR) (AID 2283301). The essentials:
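Rat cortical membrane preparation, competitive radioligand binding for 1 h with filtration and scintillation readout. Actives from duplicate single-point 25 uM screening proceeded to concentration series with 50 uM top concentration.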

Assay [12] deals with rat Serotonin, 5-Hydroxytryptamine Receptor 1 (5HT1), Non-Selective Binding, Htr1a (gene 24473) (UniProt P19327). Description: NVS_GPCR_r5HT1_NonSelective: NovaScreen (NVS) G Protein-Coupled Receptor Assay for rat Serotonin, 5-Hydroxytryptamine Receptor 1 (5HT1), Non-Selective Binding (AID 2283286). The essentials:
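Binding of a radioligand to rat cortex membranes is read by filtration and scintillation counting after 1 h. Compounds were screened at 25 uM in duplicate. Actives were then titrated to a top of 50 uM. DMSO is the baseline.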

For assay [13], the target named is rat Adrenergic Receptor, Alpha 2 (Adra2), Non-selective Binding, Adra2a (gene 25083) (UniProt P22909). Description: NVS_GPCR_rAdra2_NonSelective: NovaScreen (NVS) G Protein-Coupled Receptor Assay for rat Adrenergic Receptor, Alpha 2 (Adra2), Non-selective Binding (AID 2283299). The essentials: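 Filter-based scintillation counting of radioligand binding to rat cortical membrane receptors, measured 1.25 hours post-dosing; loss of signal versus DMSO indicates displacement. Initial single-concentration duplicate at 25 uM, then concentration series.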

Another assay concerns the target Adra2b (gene 24174) (UniProt P19328). Description: NVS_GPCR_rmAdra2B: NovaScreen (NVS) G Protein-Coupled Receptor Assay for hybird cells Adrenergic, Alpha 2B Receptor (Adra2B) (AID 2283306). Put shortly: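 Compounds screened first at 25 uM in duplicate, with actives followed up in concentration-response; specific radioligand displacement from hybrid neuroglioma/blastoma cell membrane preparations measured by filter scintillation counting after 1 h, normalized to DMSO.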

Assay [14] addresses mouse Cholecystokinin, CCK2 Receptor (CCKB), Cckbr (gene 12426) (UniProt P56481). Description: NVS_GPCR_mCKKBCentral: NovaScreen (NVS) G Protein-Coupled Receptor Assay for mouse Cholecystokinin, CCK2 Receptor (CCKB) (AID 2283293). Put shortly: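 Mouse forebrain membrane preparation incubated 2 h with chemical and radioligand; bound radioactivity counted after filtration. Single-concentration duplicate screen at 25 uM, then concentration series to 50 uM max for hits, DMSO as baseline.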

In assay [15] the target is rat Adrenergic Receptor, Beta (Adrb), Non-selective Binding, Adrb1 (gene 24925) (UniProt P18090). The assay is described as follows: NVS_GPCR_rAdrb_NonSelective: NovaScreen (NVS) G Protein-Coupled Receptor Assay for rat Adrenergic Receptor, Beta (Adrb), Non-selective Binding (AID 2283298). Put shortly: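 Rat cortical membranes incubated 1 h with beta-adrenergic radioligand and test chemical; bound ligand measured by filtration and scintillation counting. Screen at 25 uM duplicate, then concentration series with 50 uM maximum; loss of signal versus DMSO.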

Assay [16] has as its target rat Adrenergic, Alpha 1A Receptor (Adra1A), Adra1a (gene 29412) (UniProt P43140). The assay is described as follows: NVS_GPCR_rAdra1A: NovaScreen (NVS) G Protein-Coupled Receptor Assay for rat Adrenergic, Alpha 1A Receptor (Adra1A) (AID 2283296). The essentials:
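Filter radiodetection after 1 h competitive binding on CEC-pretreated rat cortical membranes. Duplicate single-point screening at 25 uM; active chemicals retested across concentration series.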

Sequence of rat Serotonin, 5-Hydroxytryptamine Receptor 1 (5HT1), Non-Selective Binding, Htr1a (gene 24473) (P19327 whole entry, looked up): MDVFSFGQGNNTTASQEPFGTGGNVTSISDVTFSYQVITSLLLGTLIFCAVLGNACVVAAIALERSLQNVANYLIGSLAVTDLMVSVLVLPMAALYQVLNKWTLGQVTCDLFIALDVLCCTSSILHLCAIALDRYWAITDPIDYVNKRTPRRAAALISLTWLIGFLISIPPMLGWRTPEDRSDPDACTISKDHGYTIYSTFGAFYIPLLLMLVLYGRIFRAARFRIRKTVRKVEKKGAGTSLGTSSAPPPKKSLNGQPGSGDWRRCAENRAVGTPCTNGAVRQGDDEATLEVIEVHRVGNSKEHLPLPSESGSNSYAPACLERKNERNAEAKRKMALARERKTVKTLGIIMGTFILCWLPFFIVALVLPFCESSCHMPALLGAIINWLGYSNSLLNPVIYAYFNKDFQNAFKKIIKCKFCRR
Sequence of guinea pig Serotonin, 5-Hydroxytryptamine Receptor 4 (5HT4), HTR4 (gene 100135548) (O70528 whole entry, looked up): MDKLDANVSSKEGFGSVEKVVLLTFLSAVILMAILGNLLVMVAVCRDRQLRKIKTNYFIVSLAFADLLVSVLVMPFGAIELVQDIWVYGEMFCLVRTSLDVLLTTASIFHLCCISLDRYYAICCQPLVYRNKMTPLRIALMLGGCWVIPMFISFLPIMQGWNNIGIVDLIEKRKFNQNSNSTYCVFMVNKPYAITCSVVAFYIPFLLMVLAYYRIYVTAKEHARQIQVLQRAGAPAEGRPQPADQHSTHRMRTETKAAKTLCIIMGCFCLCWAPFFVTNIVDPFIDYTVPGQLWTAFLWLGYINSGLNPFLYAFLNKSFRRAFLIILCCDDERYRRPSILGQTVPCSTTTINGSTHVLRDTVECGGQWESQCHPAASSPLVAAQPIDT
Sequence of human Opioid Receptor Mu (Opiate Mu), OPRM1 (gene 4988) (P35372 whole entry, looked up): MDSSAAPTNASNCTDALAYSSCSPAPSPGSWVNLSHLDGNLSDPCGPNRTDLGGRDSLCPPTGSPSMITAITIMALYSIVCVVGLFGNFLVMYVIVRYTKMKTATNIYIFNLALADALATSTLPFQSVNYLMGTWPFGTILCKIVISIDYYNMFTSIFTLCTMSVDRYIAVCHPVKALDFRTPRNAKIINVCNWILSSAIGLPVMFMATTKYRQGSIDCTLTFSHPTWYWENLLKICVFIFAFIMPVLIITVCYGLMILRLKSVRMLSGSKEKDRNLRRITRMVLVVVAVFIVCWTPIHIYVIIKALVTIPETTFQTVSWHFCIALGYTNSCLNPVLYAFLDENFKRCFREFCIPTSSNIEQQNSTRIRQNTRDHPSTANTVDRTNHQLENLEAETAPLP
Sequence of rat Serotonin, 5-Hydroxytryptamine Receptor (5HT), Non-Selective Binding, Htr1a (gene 24473) (P19327 whole entry, looked up): as the sequence (P19327 whole entry, looked up) above
Sequence of rat Adrenergic, Alpha 1, Non-selective Receptor (Adra1), Adra1a (gene 29412) (P43140 whole entry, looked up): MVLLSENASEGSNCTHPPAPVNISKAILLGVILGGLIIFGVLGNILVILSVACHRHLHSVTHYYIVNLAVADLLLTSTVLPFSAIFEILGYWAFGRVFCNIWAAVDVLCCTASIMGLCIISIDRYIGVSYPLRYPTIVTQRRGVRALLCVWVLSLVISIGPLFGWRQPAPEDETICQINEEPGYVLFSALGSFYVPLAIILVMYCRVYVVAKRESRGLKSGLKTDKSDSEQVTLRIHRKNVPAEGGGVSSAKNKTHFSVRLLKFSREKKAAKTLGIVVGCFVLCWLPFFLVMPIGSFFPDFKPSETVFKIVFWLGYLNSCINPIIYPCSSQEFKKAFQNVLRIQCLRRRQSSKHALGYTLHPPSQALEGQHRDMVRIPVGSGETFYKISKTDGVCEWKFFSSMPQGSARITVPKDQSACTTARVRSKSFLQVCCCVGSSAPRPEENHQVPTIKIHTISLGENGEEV
Sequence of rat Histamine Receptor (H3), Hrh3 (gene 85268) (Q9QYN8 whole entry, looked up): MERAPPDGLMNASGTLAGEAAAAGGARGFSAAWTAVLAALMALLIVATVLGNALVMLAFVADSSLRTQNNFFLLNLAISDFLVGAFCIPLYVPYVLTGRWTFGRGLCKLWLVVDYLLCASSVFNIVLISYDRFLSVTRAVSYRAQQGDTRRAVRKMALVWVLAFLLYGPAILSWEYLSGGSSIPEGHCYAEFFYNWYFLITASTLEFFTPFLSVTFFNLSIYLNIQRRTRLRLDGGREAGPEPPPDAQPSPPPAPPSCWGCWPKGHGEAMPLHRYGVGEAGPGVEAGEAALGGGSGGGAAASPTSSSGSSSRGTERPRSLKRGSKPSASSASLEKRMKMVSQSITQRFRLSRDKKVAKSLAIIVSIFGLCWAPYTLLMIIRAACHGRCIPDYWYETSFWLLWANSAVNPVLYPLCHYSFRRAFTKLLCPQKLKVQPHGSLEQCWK
Sequence of Adra2b (gene 24174) (P19328 whole entry, looked up): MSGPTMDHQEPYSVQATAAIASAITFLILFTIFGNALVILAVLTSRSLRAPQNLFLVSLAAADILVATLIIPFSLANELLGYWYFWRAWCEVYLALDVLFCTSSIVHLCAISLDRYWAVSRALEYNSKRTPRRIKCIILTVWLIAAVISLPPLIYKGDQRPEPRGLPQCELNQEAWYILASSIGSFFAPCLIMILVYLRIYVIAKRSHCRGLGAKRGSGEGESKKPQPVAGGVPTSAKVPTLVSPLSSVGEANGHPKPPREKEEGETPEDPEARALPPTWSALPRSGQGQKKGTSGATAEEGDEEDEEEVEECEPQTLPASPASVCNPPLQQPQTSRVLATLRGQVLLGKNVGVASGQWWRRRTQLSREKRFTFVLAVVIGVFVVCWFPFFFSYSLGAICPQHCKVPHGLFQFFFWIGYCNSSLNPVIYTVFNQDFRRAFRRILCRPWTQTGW
Sequence of rat Adrenergic, Alpha 1A Receptor (Adra1A), Adra1a (gene 29412) (P43140 whole entry, looked up): as the sequence (P43140 whole entry, looked up) above
Sequence of rat Gamma-Aminobutyric Acid Type B Receptor (GABBR), Gabbr1 (gene 81657) (Q9Z0U4 whole entry, looked up): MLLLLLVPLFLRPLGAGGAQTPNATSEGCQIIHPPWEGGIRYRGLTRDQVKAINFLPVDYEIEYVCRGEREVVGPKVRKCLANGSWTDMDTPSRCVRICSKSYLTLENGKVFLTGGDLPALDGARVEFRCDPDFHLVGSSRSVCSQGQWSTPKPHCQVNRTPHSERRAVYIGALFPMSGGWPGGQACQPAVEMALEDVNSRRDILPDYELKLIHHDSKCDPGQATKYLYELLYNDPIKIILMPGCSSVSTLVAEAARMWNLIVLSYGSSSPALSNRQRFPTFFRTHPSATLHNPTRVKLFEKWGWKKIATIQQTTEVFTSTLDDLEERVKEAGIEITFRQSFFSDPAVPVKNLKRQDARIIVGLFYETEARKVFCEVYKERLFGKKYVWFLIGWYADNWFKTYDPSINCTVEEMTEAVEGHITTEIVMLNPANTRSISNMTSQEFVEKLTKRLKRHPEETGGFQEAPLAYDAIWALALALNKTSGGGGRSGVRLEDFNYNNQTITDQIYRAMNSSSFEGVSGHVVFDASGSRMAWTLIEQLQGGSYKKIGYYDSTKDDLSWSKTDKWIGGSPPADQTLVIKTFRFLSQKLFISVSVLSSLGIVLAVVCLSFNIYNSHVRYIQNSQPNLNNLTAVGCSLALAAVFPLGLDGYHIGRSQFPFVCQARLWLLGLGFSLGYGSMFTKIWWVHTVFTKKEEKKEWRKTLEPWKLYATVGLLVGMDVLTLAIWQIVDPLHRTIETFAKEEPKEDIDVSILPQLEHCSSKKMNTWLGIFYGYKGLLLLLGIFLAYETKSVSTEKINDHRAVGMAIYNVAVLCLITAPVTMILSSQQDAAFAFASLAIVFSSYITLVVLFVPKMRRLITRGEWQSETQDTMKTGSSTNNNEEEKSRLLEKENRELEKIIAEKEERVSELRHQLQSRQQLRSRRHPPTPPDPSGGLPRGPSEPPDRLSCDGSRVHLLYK

Regarding `COc1cc(OC)nc(Sc2cccc(Cl)c2C(=O)O)n1`, the molecule was classed as inactive in assay [1].
With `N#CSCSC#N`, in assay [2], the AC50 was 9.77 µM (active).
Turning to `COP(=O)(OC)OC(Br)C(Cl)(Cl)Br` (centres undefined), in assay [3], the result was inactive. In addition, the AC50 is 8.83 µM (active) in assay [4] and 5.79 µM (active) in assay [2].
Regarding `CCCOCC(=Nc1ccc(Cl)cc1C(F)(F)F)n1ccnc1`, the AC50 in assay [4] was 7.33 µM (active). The call in [5] was inactive.
Regarding `CC(C)=CC1C(C(=O)OCN2C(=O)C3=C(CCCC3)C2=O)C1(C)C` (centres undefined), in assay [3], the AC50 is 7.72 µM (active). For the same molecule, the result in assay [6] and in [7] was inactive.
`C#CC(C)(C)NC(=O)c1cc(Cl)cc(Cl)c1`: the molecule was classed as inactive in [7].
As to `CCCSP(=O)(OCC)Oc1ccc(Br)cc1Cl` (centres undefined), in assay [8], the call was inactive. Also, the AC50 in assay [4] was 4.96 µM (active).
Turning to `CCCCOC(=O)c1ccccc1C(=O)O`, the result in assay [6] was inactive.
As to `COc1cccc(C(=O)NN(C(=O)c2cc(C)cc(C)c2)C(C)(C)C)c1C`, the call in assay [9] was inactive.
As for `CSc1nc(NC(C)C)nc(NC(C)C)n1`, in assay [5], the molecule was called inactive.
Consider `CCc1cccc(CC)c1N(COC)C(=O)CCl`, for which the concentration at half-maximal activity (AC50) in assay [4] is 4.96 µM (active). Moreover, the call in assay [10] was inactive.
In the case of `CCCCOC(=O)[C@@H](C)Oc1ccc(Oc2ccc(C#N)cc2F)cc1`, the molecule was classed as inactive in assay [3].
For `COP(=O)(NC(C)=O)SC` (centres undefined), the result in [11] was inactive.
Consider `CN(C)C(=O)Nc1cccc(C(F)(F)F)c1`, for which the molecule was classed as inactive in assay [12].
For the molecule `CC(C)[C@H](C(=O)O[C@H](C#N)c1cccc(Oc2ccccc2)c1)c1ccc(Cl)cc1`, the result in assay [5] and in assay [13] was inactive.
As for `CCC(=O)Nc1ccc(Cl)c(Cl)c1`, the outcome (in assay [12]; with Adra2b (gene 24174)) was inactive. In addition, the AC50 was 9.91 µM (active) in [5] and 34.6 µM (active) in assay [1].
`FC(F)C(F)(F)OCC(Cn1cncn1)c1ccc(Cl)cc1Cl` (centres undefined): the AC50 in assay [4] was 9.52 µM (active); in assay [14], 10.3 µM (active). The molecule was classed as inactive in assay [15].
With `CSC1=N[C@@](C)(c2ccccc2)C(=O)N1Nc1ccccc1`, the result in [16] was inactive.
With `CCc1cccc(C)c1N(C(=O)CCl)C(C)COC` (centres undefined), the AC50 in assay [4] was 5.26 µM (active).
On to `CCOP(=S)(OCC)Oc1cc(C)nc(C(C)C)n1`, for which the result in assay [12] was inactive.
As for `COc1ccc(C(=CC(=O)N2CCOCC2)c2ccc(Cl)cc2)cc1OC`, the AC50 with Adra2b (gene 24174) is 11.7 µM (active).

The record behind these values is PubChem BioAssay (EPA / NIEHS).
